TrxR1 inh: qHTS Assay for Inhibitors of Mammalian Selenoprotein Thioredoxin Reductase 1 (TrxR1): qHTS | Thioredoxin reductase 1, cytoplasmic (Rattus norvegicus), O89049 | recombinant rTrxR1, NADPH fluorescence consumption, selenite substrate | Potency, µM (titrated, usually from 114 µM), inactives show top-dose activity change, negative = inhibition, usual class: inhibitors | 390,000 compounds, 1% hits; also: potency is read from the fitted curve at half-maximal effect; % is scaled to controls: 0 for no effect and ±100 for the full control effect; nearly all actives have a fitted effect of over 65% in size
Target sequence (O89049 whole entry, looked up): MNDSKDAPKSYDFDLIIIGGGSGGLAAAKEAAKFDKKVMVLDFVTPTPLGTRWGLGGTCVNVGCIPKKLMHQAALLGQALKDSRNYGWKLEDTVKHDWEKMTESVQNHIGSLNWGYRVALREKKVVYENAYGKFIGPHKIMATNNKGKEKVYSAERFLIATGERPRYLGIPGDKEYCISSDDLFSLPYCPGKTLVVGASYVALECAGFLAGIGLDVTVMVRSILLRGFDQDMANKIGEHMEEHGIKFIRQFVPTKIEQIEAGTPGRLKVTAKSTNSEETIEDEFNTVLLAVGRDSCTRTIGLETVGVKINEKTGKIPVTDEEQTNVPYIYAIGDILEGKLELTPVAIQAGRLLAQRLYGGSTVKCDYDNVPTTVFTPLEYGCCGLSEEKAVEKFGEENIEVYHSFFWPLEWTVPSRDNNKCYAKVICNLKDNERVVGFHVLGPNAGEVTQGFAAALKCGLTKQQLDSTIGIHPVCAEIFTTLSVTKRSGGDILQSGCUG
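Rat TrxR1 (90 nM in the dispensed reagent) was pre-reduced with 400 uM NADPH for 5 min at room temperature, then incubated with compound for 15 min. After 400 uM selenite was added, NADPH fluorescence (Ex 340/Em 450 nm) was followed for 8 min.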
TrxR1 substrate: qHTS Assay for Substrates of Mammalian Selenoprotein Thioredoxin Reductase 1 (TrxR1): qHTS | Thioredoxin reductase 1, cytoplasmic (Rattus norvegicus), O89049 | purified TrxR1 substrate turnover, NADPH consumption readout | Potency, µM (highest dose often 114 µM), without a hit: top-dose activity change, negative = substrate turnover | 390,000 compounds, 0.01% hits | AID 588456, 2011; also: potency is read from the fitted curve at half-maximal effect; % is scaled to controls: 0 for no effect and ±100 for the full control effect; nearly all actives have a fitted effect of over 50% in size
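Rat TrxR1, dispensed at 90 nM, was prereduced with 400 uM NADPH (final) for 5 min at ~22 deg C, then incubated with compound 15 min before 400 uM selenite. A first-read NADPH fluorescence drop versus no-compound background flagged substrates.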
mIDH1 inhibitor: qHTS for Inhibitors of mutant isocitrate dehydrogenase 1 (IDH1): qHTS. 390,000 compounds, 0.093% hits. IDH1-R132H enzyme, NADPH consumption, diaphorase/resazurin fluorescence. Potency, µM (series often up to 76.6 µM), for inactives: at the top dose activity change, negative = inhibition, actives largely listed as inhibitors; also: potency is read from the fitted curve at half-maximal effect; % is scaled to controls: 0 for no effect and ±100 for the full control effect; nearly all actives have a fitted effect of over 65% in size
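IDH1-R132H (0.5 ug/mL dispensed) in pH 7.5 Tris buffer was preincubated 30 min with compound, then given a substrate mix of 0.016 mM NADPH and 2 mM alpha-KG for 80 min at room temperature; remaining NADPH was read by diaphorase/resazurin fluorescence.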
LDHA inh: qHTS assay for inhibitors of human lactate dehydrogenase; L-lactate dehydrogenase A chain (Homo sapiens), P00338; purified LDHA, NADH/diaphorase-resazurin fluorescence; stronger effect = lower value; activity change, % (values are at about 110 or 230 µM); 480,000 compounds, 0.15% hits; in the data active = activity change below about -30%; inconclusive = mostly about -25% to -30%;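 also: plate controls were DMSO wells for no effect and wells without enzyme for full effect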
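Human LDH5 at 2 nM final in Tris HCl pH 7.4 with 0.06 mM NADH and 0.2 mM pyruvate, reacted 5 minutes at room temperature. Remaining NADH coupled via diaphorase/resazurin; resorufin fluorescence read at 0 and 20 minutes, normalized to enzyme-free and DMSO wells.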
GLS inh: qHTS for Inhibitors of Glutaminase (GLS); 410,000 compounds, 0.21% hits; Potency, µM (series often up to 45.5 µM), for inactives: top-dose activity change, negative = inhibition, actives largely listed as inhibitors; GLS enzymatic activity, qHTS titration; Glutaminase kidney isoform, mitochondrial (Homo sapiens), O94925; also: potency is read from the fitted curve at half-maximal effect; % is scaled to controls: 0 for no effect and ±100 for the full control effect
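hKGA in 45 mM KH2PO4 (pH 8.2), 0.02% Tween-20 with compound, then 1mM L-Glutamine (stock as added) plus glutamate oxidase/HRP/Amplex red coupling mix. Fluorescence read initially and after 30 min at RT; signal change reflects glutamate formation.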
PKM2 activator: qHTS Assay for Activators of Human Muscle isoform 2 Pyruvate Kinase; purified PKM2, Kinase-Glo ATP luminescence, activation; response scale: 0% is enzyme alone, no compound; Potency, µM (series often up to 57.5 µM), for the others: top-dose activation, usual class: activators; 260,000 compounds, 0.34% hits; AID 1631, 2009; also: potency is read from the fitted curve at half-maximal effect; % is scaled to controls: 0 for no effect and ±100 for the full control effect; nearly all actives have a fitted effect of over 55% in size
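ATP formation by purified human PK-M2, quantified via coupled luciferase luminescence after 1 h at room temperature with 0.1 mM ADP and 0.5 mM PEP final.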
TRb SRC2 Alpha: Protein Interaction Secondary Assay for Inhibitors of the Interaction of Thyroid Hormone Receptor and Steroid Receptor Coregulator 2, Alpha Screen | shares compounds with TrxR1 inh | AlphaScreen TRb LBD-SRC2 peptide binding, luminescence | Potency, µM | 30 compounds, 50% hits | AID 2444, 2010; calls by dose curve
HepG2 tox: Cell Viability Secondary Assay for Inhibitors of the Interaction of Thyroid Hormone Receptor and Steroid Receptor Coregulator 2; shares compounds with TrxR1 inh; HepG2 viability, ATP luminescence (CellTiter-Glo), 72 h; Potency, µM; 40 compounds, 50% hits; calls by dose curve
AR SRC2 FP: Androgen Receptor Selectivity Assay for Inhibitors of the Interaction of Thyroid Hormone Receptor and Steroid Receptor Coregulator 2; AR-LBD Tx-SRC2-3 fluorescence polarization, 3 h; shares compounds with TrxR1 inh; calls only; AID 2448, 2010; 25 tested, under 10 active; call rule not given here
PPARg-DRIP2 inh: PPAR gamma Selectivity Assay For Inhibitors of the Interaction of Thyroid Hormone Receptor and Steroid Receptor Coregulator 2. shares compounds with TrxR1 inh. PPARg LBD / Texas Red DRIP-2 peptide, fluorescence polarization, 3 h. Potency, µM. 25 tested, under 10 active. AID 2449, 2010; calls by dose curve
VDR-SRC2 FP sel: Vitamin D Receptor Selectivity Assay for Inhibitors of the Interaction of Thyroid Hormone Receptor and Steroid Receptor Coregulator 2; VDR LBD/SRC2-3 peptide, fluorescence polarization, 3 h; Potency, µM; AID 2455, 2010; 25 tested, under 10 active; shares compounds with TrxR1 inh; calls by dose curve
TRb-SRC2 FP Fluo: Secondary Confirmation Assay for Inhibitors of the Interaction of Thyroid Hormone Receptor and Steroid Receptor Coregulator 2, Fluorescein Fluoroprobe; 20 tested, under 10 active; shares compounds with TrxR1 inh; Potency, µM; TRb LBD / fluorescein-SRC2 peptide, fluorescence polarization; call rule not given here
Resorufin autofl: qHTS for Inhibitors of mutant isocitrate dehydrogenase 1 (IDH1): Cherrypicks Autofluorescence Interference. inhibition of signal, % at 51.2 µM. 750 tested, under 10 active. AID 623980, 2012. Resorufin detection reagent fluorescence interference, cell-free. shares compounds with mIDH1 inhibitor;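 also: 0% = wells with normal resorufin and full inhibition = wells lacking resorufin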
WT IDH1 inh: qHTS for Inhibitors of mutant isocitrate dehydrogenase 1 (IDH1): Cherrypicks in WT IDH1; shares compounds with mIDH1 inhibitor; WT IDH1 enzyme, NADPH diaphorase/resazurin fluorescence; 750 compounds, 9% hits; Potency, µM (top dose mostly 115 µM), inactives show at the highest dose activity change, negative = inhibition, hits mostly inhibitors; AID 623995, 2012;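 also: potency is read from the fitted curve at half-maximal effect; 0% = full WT IDH1 enzyme control and full inhibition = no enzyme wells; nearly all actives have a fitted effect of over 55% in size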
mIDH1 confirm: qHTS for Inhibitors of mutant isocitrate dehydrogenase 1 (IDH1): Confirmation of Cherrypicks; 750 compounds, 83% hits; Potency, µM (doses to about 76.6 µM), inactives show at the top dose activity change, negative = inhibition, hits mostly inhibitors; shares compounds with mIDH1 inhibitor; IDH1 R132H enzyme, NADPH diaphorase/resazurin fluorescence; also: potency is read from the fitted curve at half-maximal effect; nearly all actives have a fitted effect of over 50% in size
Numbers without * were called inactive; i = inactive; ? = inconclusive; · = no result given; [ ] = another dose, or the depositor's remark. Most compounds without a hit are left out; they make up all but 1.4% or so of the library. Unless noted, calls follow the shape of the dose curve; as a rule, active = well fitted curve in the direction sought with a large enough effect; inconclusive = small, poorly fitted or top-dose-only effect, or another doubt; inactive = no such curve, though single readings can be large; an effect the other way counts as inactive or inconclusive.

SMILES	TrxR1 inh	TrxR1 substrate	mIDH1 inhibitor	LDHA inh	GLS inh	PKM2 activator	Resorufin autofl	WT IDH1 inh	mIDH1 confirm	others
Cc1ccsc1C1Nc2ccc3ncccc3c2C2=C1C(=O)CC(C)(C)C2 (stereo not given)	24%[57.1 µM]	20%[57.1 µM]	?	-3	-1%	1%	-19	?	2.8µM*
Cc1cc(C)c(C#N)c(SCc2[nH]nc3c2C(c2ccc(F)cc2)C(C#N)=C(N)O3)n1 (stereo not given)	-29%	-5%	?	-4	19%	15%	7	?	32µM*
O=S(=O)(c1ccc(NC(=S)N/N=C/c2ccc(Oc3ccccc3)cc2)cc1)N1CCOCC1	8%	-3%	?	-9	3%	-4%	-1	-5%	-22%
Cc1ccc(/C=C/S(=O)(=O)NCC(=O)OCC(=O)Nc2ccc(C(N)=O)cc2)cc1	25%	8%	-2%	-7	18%	·	·	·	·
COCCn1c(C)c(C)c(S(=O)(=O)c2ccc(F)cc2)c1NC(=O)COC	·	·	·	0	·	·	·	·	·
N#C/C(=C/c1ccc(N2CCCCC2)cc1)c1cccc(F)c1	-17%	-6%	7%	-2	6%	-7%	·	·	·
CC(=O)N(c1nc(COc2ccccc2C(N)=O)cs1)c1ccc(C)cc1C	·	·	·	1	·	·	·	·	·
COc1cc2c(c3oc(-c4ccccc4)cc(=O)c13)C=CC(C)(C)O2	-12%	-9%	40µM*	1	-7%	1%	-11	28µM*	22µM*
CCOCCCNCc1ccc(Cl)cc1Cl	·	·	·	-7	·	·	·	·	·
CCCCCn1c(=N)c(S(=O)(=O)c2ccccc2)cc2c(=O)n3ccccc3nc21	28%	13%	20µM*	-10	-4%	·	2	5%	7.9µM*
Cc1ccc(C)c(N(C)C(=O)c2cc3c(=O)[nH]c4ccc(C)cc4c3s2)c1	1%	3%	21µM*	-5	2%	8%	-3	?	11µM*
CS(=O)(=O)c1ccc(C(=O)NCC(=O)NC2C3CC4CC(C3)CC2C4)cc1[N+](=O)[O-] (stereo not given)	·	·	·	·	·	·	·	·	·	TRb SRC2 Alpha=3.8µM*;HepG2 tox=22µM*;AR SRC2 FP=i;PPARg-DRIP2 inh=i;VDR-SRC2 FP sel=i
CCCCN1C(=O)c2[nH]nc(-c3ccccc3O)c2C1c1cc(Br)c(O)c(OC)c1 (stereo not given)	-3%	-7%	28µM*	4	1%	·	1	40µM*	8.9µM*
CC(C)Cc1nnc(NC(=O)C2(c3cccc(F)c3)CCC2)s1	·	·	·	3	·	·	·	·	·
O=C(NC1CCCCC1)C(c1ccc(F)cc1)N(C(=O)c1cccs1)c1ccc2c(c1)OCO2 (stereo not given)	35%	7%	?	6	-2%	-2%	0	-9%	7.9µM*
COc1ccc(NC(=O)COc2ccc3c(C)cc(=O)oc3c2C)cc1	·	·	·	-1	·	·	·	·	·
COc1ccc(-c2c3c(=O)n(C)c(=O)n(C)c3c3n2-c2ccccc2NC3c2ccc(O)cc2O)cc1 (stereo not given)	17%	-3%	35µM*	1	19%	·	-5	-27%	8.9µM*
Cc1ccc(CNC(=O)Cn2nc3ccc(SC(C)(C)C)nn3c2=O)cc1	·	·	·	-6	·	·	·	·	·
CC(C)CSc1oc(-c2ccco2)nc1S(=O)(=O)c1ccccc1	-11%	-4%	2%	4	-7%	6%	·	·	·
O=C(Nc1c(N2CCCC2)c2ccccc2oc1=O)c1ccccc1	·	·	·	-13	·	·	·	·	·
O=C(Cc1ccc(Br)cc1)NC1CCN(C2CC2)C1 (stereo not given)	·	·	·	-8	·	·	·	·	·
Cc1oc2cc3oc(=O)c(CC(=O)N4CCCCC4)c(C)c3cc2c1C	2%	-1%	-11%	-4	-7%	·	·	·	·

Screening data: PubChem, National Center for Advancing Translational Sciences (NCATS)
